CYP2C19 inh: inhibitors of human CYP2C19. AID 778. hit rate 21% among 96,000. P33261. inhibition, % at 5 µM. CYP2C19 Supersomes, luciferin-H EGE luminescence, 30 min;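 active means CYP2C19 inhibition above a set limit at 5 µM in the primary screen, cut at about 50% in these data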;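 further: plate controls were negative control wells for no effect and 2.5 mM tranylcypromine positive control for full effect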
EphB4 antag: antagonists of human EphB4-ephrin-B2 interaction | EphB4 LBD / TNYL-RAW-Alexa532 peptide, fluorescence polarization | hit rate 0.15% among 97,000 | inhibition, % at 7 µM | AID 720 | P54760;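 active means inhibition above the screen-wide mean inhibition plus 3 SD, cut at about 15% in these data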;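 further: 0% = DMSO wells and 100% = excess unlabeled TNYL-RAW peptide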
CYP2C19 activ: increases human CYP2C19 enzyme activity; activation factor at 5 µM; 96,000 tested, under 10 active; recombinant CYP2C19, luciferin-H EGE luminescence; hits give high values; 0 = fully inhibited enzyme, 1 = untreated enzyme; P33261;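 active means activation factor of at least 2 at 5 µM in the primary screen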;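 further: 0 = wells with 2.5 mM tranylcypromine and 1 = vehicle-only wells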
CYP2C9 inh: blocks human cytochrome P450 2C9; inhibition, % at 5 µM; CYP2C9 Supersomes, luciferin-H conversion, luminescence; P11712; AID 777; hit rate 20% among 96,000;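 active means blocking of liver enzyme CYP2C9 beyond about 50% at 5 µM, limit read from the data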
Target sequence (P11712 whole entry, looked up): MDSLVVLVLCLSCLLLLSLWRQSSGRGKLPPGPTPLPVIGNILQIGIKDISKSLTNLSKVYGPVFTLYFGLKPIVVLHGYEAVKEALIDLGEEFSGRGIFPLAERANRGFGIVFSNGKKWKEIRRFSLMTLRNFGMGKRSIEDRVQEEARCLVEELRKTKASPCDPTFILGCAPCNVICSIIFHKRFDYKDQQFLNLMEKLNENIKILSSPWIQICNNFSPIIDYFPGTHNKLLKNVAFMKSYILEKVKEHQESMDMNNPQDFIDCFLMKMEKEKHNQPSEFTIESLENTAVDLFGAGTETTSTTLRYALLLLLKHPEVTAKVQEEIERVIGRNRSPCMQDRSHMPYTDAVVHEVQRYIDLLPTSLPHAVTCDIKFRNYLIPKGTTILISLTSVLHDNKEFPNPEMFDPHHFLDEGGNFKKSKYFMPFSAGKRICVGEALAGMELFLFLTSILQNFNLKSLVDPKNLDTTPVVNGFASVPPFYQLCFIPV
CYP2C9 activ: CYP2C9 (human) activation | P11712 | recombinant CYP2C9, luciferin-H conversion, luminescence; hits give high values; factor 1 = untreated enzyme, 0 = blocked | activation factor at 5 µM | hit rate 1.4% among 96,000;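 active means activation factor of 2 or more for CYP2C9 at a 5 µM dose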;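 further: 0 = sulfaphenazole-blocked wells and 1 = vehicle-only wells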
* = called active by the depositor; . = no result given. Shown are actives, neighbours in structure and some others; about 27% of the full set was active somewhere.

SMILES	CYP2C19 inh	EphB4 antag	CYP2C19 activ	CYP2C9 inh	CYP2C9 activ
COC(=O)C1=C(C)N(C)C(C)=C(C(=O)OC)C1c1ccc(C(=O)OC)cc1	97*	-3	0	92*	0.1
CC(C)(C)C1CCc2onc(C(=O)NC3CCCC3)c2C1 (stereo not given)	21	4	0.8	11	0.9
COc1ccc(NC(=O)CSc2ccc3c(c2)OCCO3)cc1OC	46	-1	0.5	64*	0.4
Cc1cccc(N2C(=O)CC(N3CCN(C(=O)c4ccccc4)CC3)C2=O)c1 (stereo not given)	-3	-1	1	4	1
CCN(CC)S(=O)(=O)c1ccc2oc(C(=O)NCc3ccc(C)cc3)c(C)c2c1	42	4	0.6	51*	0.5
CCC(=O)N1CCCc2cc(S(=O)(=O)N3CCCc4ccccc43)ccc21	21	-10	0.8	-63	1.6
O=C1CC2(CON=C2c2ccc(F)cc2)C(=O)N1c1ccc(F)cc1 (stereo not given)	89*	7	0.1	51*	0.5
Cc1ccc(C(=O)Nc2onc(C)c2C#N)cc1	37	1	0.6	58*	0.4
Cn1cnnc1SCC(=O)Nc1cccc(C(=O)O)c1	-3	1	1	-5	1.1
Cc1ccc(/C=N/NC(=S)NC2CCS(=O)(=O)C2)cc1 (stereo not given)	11	4	0.9	11	0.9
CC(=O)N(C)c1nnc(-c2ccccn2)s1	.	8	.	.	.
COc1cccc(NS(=O)(=O)c2ccc3c(c2)n(C)c(=O)c(=O)n3C)c1	35	3	0.6	50	0.5
CCOC(=O)C1=C(C)Nc2ccc(C)cc2S1	66*	4	0.3	31	0.7
O=C(CSc1nnnn1C1CCCCC1)NCc1ccco1	22	-1	0.8	6	0.9
COc1ccc(CNC(=O)C2CCN(C(=O)N(C)C)CC2)c(OC)c1	-8	1	1.1	-28	1.3
O=S(Cc1ccccc1)CC(O)(c1ccc(Cl)cc1)c1ccc(Cl)cc1 (stereo not given)	85*	-6	0.1	24	0.8
CCOC(=O)c1cc(-c2ccncc2)nc2c1c(C)nn2-c1ccccn1	.	1	.	.	.
CC1CCC(NC(=O)c2cc3c(=O)n(C)c4ccccc4c3n2C)CC1 (stereo not given)	29	2	0.7	-74	1.7
Cc1ccc(CNC(=O)c2ccc(Cn3nc(C)c(Cl)c3C)o2)cc1	78*	0	0.2	45	0.6
CCOc1cc(-c2cc(-c3ccc(N)cc3)nc(N)c2C#N)ccc1O	70*	4	0.3	89*	0.1
CCN(CC)S(=O)(=O)c1ccc(N2CCN(S(=O)(=O)c3ccccc3C#N)CC2)nc1	3	-2	1	36	0.6
Cc1ccnc(NS(=O)(=O)c2cccs2)c1	-8	-2	1.1	-15	1.1
CCOC(=O)c1cc(C#N)c(SCC(=O)c2cc(C#N)c(SC)nc2C)[nH]c1=O	35	.	0.6	74*	0.3
O=C(OCC(=O)N(C1CCCCC1)C1CCCCC1)c1cnccn1	54*	.	0.5	-6	1.1
Cc1cc(C)n(-c2nc3ccccc3nc2N2CCN(S(=O)(=O)c3ccc(F)c(C)c3)CC2)n1	7	-2	0.9	50*	0.5
SMILES	CYP2C19 inh	EphB4 antag	CYP2C19 activ	CYP2C9 inh	CYP2C9 activ
Cc1ccc(-c2csc(NC(=O)c3ccno3)n2)cc1	38	-5	0.6	70*	0.3
C/C(CC(=O)NCc1ccco1)=N\NC(=O)Cc1ccccc1	7	4	0.9	0	1
CCS(=O)(=O)Nc1ccc(C(=O)c2ccccc2)cc1	.	2	.	.	.
O=C(NCCc1ccccc1)C1CCCN(S(=O)(=O)c2cccc3nonc23)C1 (stereo not given)	7	-1	0.9	10	0.9
O=C(CSc1nc2ccccc2c(=O)n1NC(=O)Cc1ccccc1)NCc1ccccc1Cl	90*	-5	0.1	94*	0.1
COc1ccccc1N1CCN(S(=O)(=O)/C=C/c2ccccc2)CC1	100*	7	0	66*	0.3
c1ccc(C[n+]2csc3ccccc32)cc1	41	3	0.6	55*	0.4
COc1ccc(C(=O)Nc2cc(OC)cc(OC)c2)cc1	86*	-6	0.1	-10	1.1
CCOC(=O)CC1=Nc2ccccc2NC(=O)C1	-13	-8	1.1	-20	1.2
COC(=O)c1[nH]c2ccc(C)cc2c1NC(=O)Oc1ccccc1	18	3	0.8	2	1
c1ccc(-c2nn3c(C4COc5ccccc5O4)nnc3s2)cc1 (stereo not given)	.	-2	.	.	.
CC#CCNCc1ccccc1	-17	7	1.2	-8	1.1
COc1ccc(OCC(=O)N(C)Cc2ccccc2)cc1	97*	.	0	12	0.9
CCN=c1scc(-c2ccc3c(c2)NC(=O)CO3)n1N=C1CCCC1	54*	-12	0.5	48	0.5
C=CCN1C(=O)/C(=C\c2cccs2)C(C(=O)OC)=C1C	41	2	0.6	39	0.6
COc1ccc(NC(=O)Cn2nnc(C(=O)NCc3ccccc3OC)c2N)cc1Cl	-8	4	1.1	-20	1.2
CCn1c(=O)c(C(=O)CN(C)Cc2cccc(OC)c2OC)c(N)n(Cc2ccccc2)c1=O	67*	3	0.3	34	0.7
Nn1c(SCc2ccccc2)nnc1-c1ccco1	13	5	0.9	-11	1.1
CCN1C(=O)/C(=C\c2ccc3c(c2)OCO3)C(C(=O)OC)=C1C	15	3	0.8	39	0.6
CC(C)(C)OC(=O)N1CCC(c2cc(=O)n3[nH]cc(C(=O)NC4CCCC4)c3n2)CC1	39	4	0.6	95*	0
O=C1CCCN1CN1CCCCC1	-19	4	1.2	-9	1.1
O=S(=O)(NCCSCc1c(Cl)cccc1Cl)c1ccc2c(c1)OCCO2	.	3	.	.	.
O=S(=O)(N/N=C\C=C\c1ccccc1)c1ccc(Br)cc1	48	-1	0.5	97*	0
Cc1cccc(NC(=O)CS(=O)(=O)Cc2ccccc2)n1	18	2	0.8	-9	1.1
Cc1noc(C)c1C(=O)OCC(=O)NCCc1ccc(Cl)cc1	33	-4	0.7	28	0.7
Cc1cc(C)nc(NS(=O)(=O)c2ccc(NC(=O)c3ccc(S(=O)(=O)N4CCOCC4)cc3)cc2)n1	-7	1	1.1	-4	1
Fc1ccc(NC(=S)NN=C2CCCCCC2)cc1	10	0	0.9	8	0.9
